{"source": "PubChem BioAssay (NCATS)", "note": "Unmarked numbers belong to inactive results. Activity calls are given as the source filed them. How the calls were made is not given here. Potency means the concentration at half of the fitted maximal effect.", "data": [{"test_system": "HIV-1 nucleocapsid protein NCp7 (binding to TG oligonucleotide)", "experiment": "HIV Nucleocapsid (AID 346);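 further: potency is for inhibitors that block NC binding and lower polarization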", "details": "HIV-1 NC / fluorescein-TGTGTGTG probe, fluorescence polarization", "how_it_was_run": "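HIV-1 NC (100 nM) binding to fluorescein-labelled ssDNA TG4xF (10 nM) in Hepes pH 7.5, 250mM NaCl, 1uM ZnCl2, TCEP and 2-mercaptoethanol; compounds pin-transferred, 1 hr room temperature, fluorescence polarization read on CCD imager.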", "values": [{"smiles": "COCCNc1ncnc2ccc(-c3ccccc3C(F)(F)F)cc12", "Potency": "> 20 µM"}, {"smiles": "CS(=O)(=O)N1CCC2(CCCN(C(=O)Nc3cccc(C#N)c3)C2)CC1", "Potency": "> 20 µM"}, {"smiles": "COCC(=O)N1CCC[C@@]2(CCN(C(=O)Nc3ccc(OC)cc3)C2)C1", "Potency": "> 20 µM"}, {"smiles": "O=c1cnc2cncnc2n1Cc1ccc(F)cc1", "Potency": "> 20 µM"}, {"smiles": "N#Cc1cccc(NC(=O)N2CCCC3(CCN(C(=O)c4ccco4)CC3)C2)c1", "Potency": "> 4 µM"}, {"smiles": "COc1cccc(Nc2ncc3nc(C)c(=O)n(C[C@H]4CCCO4)c3n2)c1", "Potency": "> 20 µM"}, {"smiles": "CS(=O)(=O)N1CCC2(CCCN(C(=O)Nc3cccc(F)c3)C2)CC1", "Potency": "> 20 µM"}, {"smiles": "O=C(c1cccc(F)c1)N1CCC2(CCCN(C(c3ccccc3)c3ccccc3)C2)CC1", "Potency": "> 20 µM"}, {"smiles": "COc1ccccc1CNc1nc(-c2ccccc2CN(C)C)nc2ccccc12", "Potency": "> 20 µM"}, {"smiles": "CN1CCN(c2ncc3nc(-c4ccccc4)c(=O)n(C4CC4)c3n2)CC1", "Potency": "> 20 µM"}, {"smiles": "CCNc1ncc2nc(-c3cccs3)c(=O)n(Cc3cccc(OC)c3)c2n1", "Potency": "> 4 µM"}, {"smiles": "O=C(Nc1ccccc1)N1CCCC2(CCN(S(=O)(=O)c3ccccc3)CC2)C1", "Potency": "> 20 µM"}, {"smiles": "CS(=O)(=O)N1CCC2(CC1)CN(Cc1ccccc1)C2", "Potency": "> 20 µM"}, {"smiles": "CN(C)c1ncc2nc(-c3ccc(Cl)cc3)c(=O)n(Cc3ccc(F)cc3)c2n1", "Potency": "> 4 µM"}, {"smiles": "COc1cccc(-c2cc(NCc3ccccc3)ncn2)c1", "Potency": "> 20 µM"}, {"smiles": "FC(F)(F)c1ccccc1-c1ccc2ncnc(NC3CC3)c2c1", "Potency": "> 20 µM"}, {"smiles": "Cc1nc2cncnc2n(Cc2ccccc2)c1=O", "Potency": "> 20 µM"}, {"smiles": "CC(C)NC(=O)N1CCCC2(CCN(C(=O)c3cccc(F)c3)CC2)C1", "Potency": "> 20 µM"}, {"smiles": "COCCn1c(=O)c(-c2ccc(Cl)cc2)nc2cnc(Nc3ccccc3)nc21", "Potency": "> 20 µM"}, {"smiles": "O=c1c(-c2cc(F)cc(F)c2)nc2cnc(N3CCOCC3)nc2n1CCc1ccccc1", "Potency": "> 20 µM"}, {"smiles": "Cc1nc2cnc(N3CCNCC3)nc2n(CCC#N)c1=O", "Potency": "> 20 µM"}, {"smiles": "COCCn1c(=O)c(-c2cn(C)c3ccccc23)nc2cnc(N3CCOCC3)nc21", "Potency": "> 20 µM"}, {"smiles": "COCCn1c(=O)c(-c2ccc(OC)cc2)nc2cnc(Nc3ccccc3)nc21", "Potency": "> 20 µM"}, {"smiles": "COc1ccc2[nH]cc(CCNc3ncncc3-c3ccc(N(C)C)cc3)c2c1", "Potency": "> 20 µM"}, {"smiles": "CN(Cc1ccco1)c1nc(-c2ccccc2Cl)nc2ccccc12", "Potency": "> 20 µM"}, {"smiles": "Cc1nc2cnc(N3CCNCC3)nc2n(Cc2ccc(F)cc2)c1=O", "Potency": "> 4 µM"}, {"smiles": "CS(=O)(=O)Nc1cccc(-c2nc(-n3ccnc3)c3ccccc3n2)c1", "Potency": "> 20 µM"}, {"smiles": "COc1ccc(-c2nc3cnc(Nc4cccc(OC)c4)nc3n(Cc3cccs3)c2=O)cc1", "Potency": "0.247 µM (active)"}, {"smiles": "COc1cccc(Nc2ncc3nc(C)c(=O)n(-c4ccccc4)c3n2)c1", "Potency": "> 20 µM"}, {"smiles": "FC(F)(F)c1ccccc1-c1cc(NCc2ccccc2)ncn1", "Potency": "> 20 µM"}, {"smiles": "CN(C)c1ncc2nc(-c3cccc(C#N)c3)c(=O)n(C)c2n1", "Potency": "> 20 µM"}, {"smiles": "CN(Cc1ccco1)c1ncnc2ccc(-c3cccc(NS(C)(=O)=O)c3)cc12", "Potency": "> 20 µM"}, {"smiles": "COc1ncc2nc(-c3ccc(F)cc3)c(=O)n(-c3ccccc3)c2n1", "Potency": "> 20 µM"}, {"smiles": "CN(C)c1ncc2nc(-c3cc(F)cc(F)c3)c(=O)n(Cc3cccs3)c2n1", "Potency": "> 4 µM"}, {"smiles": "CN1CCN(c2ncc3nc(CCc4ccccc4)c(=O)n(Cc4cccs4)c3n2)CC1", "Potency": "> 20 µM"}, {"smiles": "COc1ccc2[nH]cc(CCNc3ncncc3-c3ccccc3OC)c2c1", "Potency": "> 20 µM"}, {"smiles": "COc1ccccc1CCn1c(=O)c(C)nc2cncnc21", "Potency": "> 20 µM"}, {"smiles": "O=C(Nc1cccc(F)c1)N1CC2(CCN(C(=O)c3csnn3)CC2)C1", "Potency": "> 20 µM"}, {"smiles": "COc1ccc(CNc2nc(-c3c(C)noc3C)nc3ccccc23)c(OC)c1", "Potency": "> 20 µM"}, {"smiles": "c1ccc(Nc2ncnc3ccc(-c4ccoc4)cc23)cc1", "Potency": "> 20 µM"}]}]}
